MITF primary: MITF inhibitors, primary screen, biochemical, AlphaScreen, human. inhibition, % at 2.6 µM. 0.91% of 650,000 active. AID 1259374, 2018. AlphaScreen MITF homodimerization, bead proximity signal. Microphthalmia-associated transcription factor (Homo sapiens), O75030; in the data active means inhibition above about 50%;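 further: 0% = vehicle wells with protein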
Target sequence (O75030 whole entry, looked up): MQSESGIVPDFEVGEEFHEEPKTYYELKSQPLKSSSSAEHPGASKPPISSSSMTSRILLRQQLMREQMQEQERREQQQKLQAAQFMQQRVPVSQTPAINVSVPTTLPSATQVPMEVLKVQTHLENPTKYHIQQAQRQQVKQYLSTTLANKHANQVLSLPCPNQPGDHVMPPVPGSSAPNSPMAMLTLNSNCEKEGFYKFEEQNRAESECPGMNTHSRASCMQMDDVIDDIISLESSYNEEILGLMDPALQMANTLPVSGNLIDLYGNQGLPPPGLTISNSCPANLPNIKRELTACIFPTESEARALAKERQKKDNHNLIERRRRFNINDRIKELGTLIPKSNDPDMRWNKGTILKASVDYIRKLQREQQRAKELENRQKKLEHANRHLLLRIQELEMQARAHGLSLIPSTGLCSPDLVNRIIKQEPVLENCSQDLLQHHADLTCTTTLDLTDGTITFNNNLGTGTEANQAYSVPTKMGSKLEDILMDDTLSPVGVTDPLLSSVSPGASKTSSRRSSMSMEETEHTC
TEAD-YAP block: TEAD-YAP interaction inhibition, primary screen, TEAD-YAP interaction inhibitor project, luminescence, HEK-TIYL cells; 1.4% of 640,000 active; inhibition, % at 9.12 µM; TEAD-Gal4/YAP UAS-luciferase luminescence; AID 1259422, 2018; in the data active means inhibition above about 32%;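 further: 0% = median of test compound wells and 100% = reference inhibitor wells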
GPR151 ag: activators of human GPR151, primary screen, cell-based, PathHunter beta-arrestin, luminescence; G-protein coupled receptor 151 (Homo sapiens), Q8TDV0; PathHunter beta-arrestin GPR151 cells; activation, % at 11.2 µM; 1% of 650,000 active; AID 1508602, 2020; in the data active means activation above about 4.9%;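 further: 0% = median of compound wells and 100% = cells with positive control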
FBW7 act: FBW7 E3 ligase activators, primary screen, biochemical, AlphaScreen, human; normalized activity (activation), % at 26.1 µM; AlphaScreen FBW7–phospho-cyclin E peptide binding, activator screen; AID 1259310, 2017; F-box/WD repeat-containing protein 7 (Homo sapiens), Q969H0; 0.13% of 650,000 active; in the data active means normalized activity above about 1.9%;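 further: purified mutant Fbw7 with reduced substrate affinity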
* = called active by the depositor. This is a sample that favours compounds with a hit; in the whole collection about 3.5% have one here.

SMILES	MITF primary	TEAD-YAP block	GPR151 ag	FBW7 act
COc1cc(NC(=O)Cc2nn(C)c(=O)c3ccccc23)cc(OC)c1OC	1	-2	0	0
CCOc1ccc(-c2nc(-c3ccccc3)no2)cc1	13	62*	-3	0
CC(=O)Nc1cc(-c2ccc(C)cc2)[nH]n1	19	-58	0	1.9*
Cc1cccc(N2CCN(C(=O)c3cccc(N4CCCC4=O)c3)C(C)C2)c1 (stereo not drawn)	2	58*	-1	0
Clc1ccc(OCCCN2CCNCC2)c(Br)c1	39	-2	0	0
O=C(Nc1ccc(N2CCOCC2)cc1)c1cccc(-n2ncc3c2CCNC3)c1	1	0	0	0
OCCNc1nc(Nc2ccncn2)nc2c1ncn2Cc1ccc(C(F)(F)F)cc1	17	-12	-1	3.1*
Cc1ccc(C(=O)n2nc(-c3ccco3)nc2N)cc1	16	3	0	0
COc1ccc(NC(=O)N2CC=C(c3c[nH]c4ccccc34)CC2)cc1	2	51*	0	0
Nc1ccc(-c2nc3ccccc3s2)cc1	-8	51*	-9	0
c1nc2nc3c(c(Nc4ccc5c(c4)OCCO5)n2n1)CCC3	-7	40*	1	0
Cc1[nH]c2ccccc2c1C(c1ccncc1)N1CCC(C)CC1 (stereo not drawn)	-1	-2	0	0
COc1ccc(-n2nc3cc(C)c(NC(=O)c4cc(OC)cc(OC)c4)cc3n2)cc1	6	-24	0	0
CCCCN1C(=O)c2cccc3c(NC(=O)c4ccc(C#N)cc4)ccc1c23	13	48*	-2	0
O=C(Nc1cccc(C(F)(F)F)c1)c1ccc(Cl)c([N+](=O)[O-])c1	4	62*	-1	0
O=C(NCc1cccnc1)/C(=C/c1ccc(-c2ccc(Cl)cc2)o1)S(=O)(=O)c1ccccc1	12	56*	-1	0
CNC(=O)c1ccccc1Nc1cc(NC(=O)CCc2ccccc2)ncc1C(F)(F)F	-3	64*	-2	0
O=C(N/N=C/c1cc(Br)ccc1O)c1ccc(F)cc1	12	76*	1	0
COc1cc(/C=C/C(=O)Nc2ccc(S(=O)(=O)N3CCCCC3c3cccnc3)cc2)cc(OC)c1OC (stereo not drawn)	14	56*	1	0
CCCn1c(CCC(=O)Nc2cc(C)ccc2C)nc2cccnc21	-9	-3	0	0
Cc1cc(C)c(C#N)c(SCC(=O)Nc2nccs2)n1	-3	-54	-1	0
c1ccc(CSc2nn3cnnc3s2)cc1	-8	58*	0	0
Cc1ccc(Cc2cnc(NC(=O)COc3ccccc3)s2)cc1	14	52*	0	0
CCOC(=O)c1sc2nc(SCC(=O)NCCc3ccccc3)n(Cc3cccc(Cl)c3)c(=O)c2c1C	8	5	0	0
CCCS(=O)(=O)N1CCN(Cc2cccnc2)CC1	46	2	3	0
SMILES	MITF primary	TEAD-YAP block	GPR151 ag	FBW7 act
CC(C)Cc1nnc(NC(=O)CC(C)(C)C)s1	16	-9	0	2.1*
COc1ccc(C2C=C(c3ccc(Cl)cc3)Nc3nnnn32)cc1OC (stereo not drawn)	9	1	-1	0
O=C(O)c1cc(-c2ccc(/C=C3\Sc4ccccc4C3=O)o2)ccc1Cl	19	-2	0	0
O=C(NCCCn1ccnc1)c1ccc(C#Cc2ccccc2)o1	4	35*	2	0
O=C(Nc1ccc(N2CCCCC2)cc1)c1ccc(Cl)c([N+](=O)[O-])c1	6	43*	-1	0
COC1CCC(C(=O)Nc2nc(-c3ccc4c(c3)CC(C)N4C(C)=O)c(C)s2)CC1 (stereo not drawn)	6	-16	1	0
CC(C)CC(=O)Nc1cc(F)cc(F)c1	8	4	2	0
Cc1ccc(-c2cncc(-c3cc(Nc4ncccn4)nc(C)n3)c2)cc1	42	1	-1	0
COC(=O)C1=CN(C(C)C)C=C(C(=O)OC)C1c1ccccc1Br	3	-9	-1	2
CCOc1cccc2c1OC(c1ccc(OC)cc1)N1N=C(c3cccc(OC)c3)CC21 (stereo not drawn)	-7	47*	-2	0
O=C(CSc1nc2ccc(NC(=O)c3ccccc3Cl)cc2s1)Nc1ccccc1	-2	-41	0	0
O=C(CSc1ccc(-c2ccc3c(c2)OCO3)nn1)N1CCCC1	1	6	-1	0
O=C(C1=COCCO1)N(Cc1ccccn1)c1nc2c(Cl)cccc2s1	6	-80	-1	0
Cc1ccc(C(=O)Nc2ccc(C(=O)O)cc2)cc1	8	45*	-1	0
CC(=O)Nc1ccc(Nc2ncnc3nc(N4CCN(Cc5ccc6c(c5)OCO6)CC4)[nH]c23)cc1	10	2	3	0
COc1cc(S(=O)(=O)NC2CCCCC2)ccc1Br	11	9	3	0
O=C(c1cc2c(s1)CCC2)N1CCC(c2ccncc2)CC1	17	33*	-1	0
c1ccc(Cn2nnnc2CN2CCc3ccccc3C2)cc1	1	5	-2	0
COc1ccc(CCC(=O)N2CCC3(CC2)OCc2ccccc2O3)cc1	0	-5	4	0
CCCCOc1ccc(-c2nc(C=Nc3cc(C)on3)c(O)o2)cc1	9	6	0	0
O=C(Nc1ccc(Oc2ccccc2)cc1)c1ccc(F)c(S(=O)(=O)N2CCOCC2)c1	-4	63*	0	0
Cc1cc(O)cc2c1C(=O)/C(=C/c1cccnc1)O2	-4	61*	-6	0
O=C(CSc1n[nH]c(-c2ccccc2)n1)Nc1cccc2ccccc12	-2	53*	1	0
CCc1ccccc1S(=O)(=O)Cc1ccc(C(=O)NC2CCCC2)o1	14	8	3	1
Cc1cc(Br)ccc1OCC(=O)Nc1ccc(Cl)cn1	17	-25	0	0
Cc1[nH]n(-c2ccccc2)c(=O)c1C(=O)c1cccc(F)c1	-9	46*	0	-1
OCCNc1nc(Nc2ccccc2)nc2c1ncn2-c1ccccc1	7	50*	-1	0
CCN(CC)S(=O)(=O)c1cccc(C(=O)N/N=C/c2cccc(O)c2O)c1	71*	5	1	-1
Cc1ccc(-c2nc3ccccc3s2)cc1N	1	54*	-10	0
